Measured values reported in PubChem BioAssay (NCI).
Compounds without any hit were thinned out: in the full panel of roughly 83,000, 20% have a hit.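 Treatment: one concentration, 48 hours, 96-well format. Scoring: percent growth, with anything below 10 considered active.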 Calls of active or inactive are those of the source.

System: NCI-H23 lung
Experiment: NCI-60 one-dose screen, 48 h (100 = growth as untreated, 0 = no growth, -100 = all killed)
Conditions: 10 µM unless noted

Compound | growth
NC(=O)CC1C=CCC1 (stereo not given) | 94.5% (inactive)
CC(=O)Nc1ccc(C=Nc2ccc3ccccc3c2)cc1 | 105% (inactive)
O=[N+]([O-])c1ccc(O)c(-c2nc3ccccc3s2)c1 | 47.3% (inactive)
CCOC(=O)c1nn(C2CCCCO2)c2ccc(NC(=O)Cn3nnc4ccccc43)cc12 (stereo not given) | 102% (inactive)
COC(=O)c1cc2c(=O)[nH]cc3c2c(n1)CCC3 | 106% (inactive)
CCCCCn1c(C)cc(/C=C\c2ccc3cc(C)ccc3[n+]2C)c1C | 3.14% (active)
O=c1[nH]c2cc(Cl)c(Cl)cc2n2cc3ncccc3c12 | 90.6% (inactive)
c1nc(N2CCOCC2)c2[nH]ccc2n1 | 116% (inactive)
CCCC[C@@H](C=O)NC(=O)[C@H](CC(C)C)NC(=O)[C@H](CC(C)C)NC(=O)OCc1ccccc1 | -17.1% (active)
CNC(=O)c1cc(Oc2ccc3nc(NC(=O)c4ccc5ncccc5c4)sc3c2)ccn1 | 92.7% (inactive)
CC(C)(C)OC(=O)N1C=C/C(=C\Cn2cc(-c3ccccc3)nn2)CC1 | 65% (inactive)
CC[C@@H]1NC(=O)[C@@H]2CCCCN2C(=O)[C@@H]2CCCN2C(=O)[C@@H](NC(=O)[C@H](Cc2cc(F)cc(F)c2)NC(=O)Nc2ccc(C3CC3)cc2F)[C@H](C)OC(=O)[C@@H]2C[C@@H](C)CN2C1=O | 25.7% (inactive)
CCCSc1nc(N)nc2nc[nH]c12 | 97.5% (inactive)
O=C(Nc1ccc(F)cc1)c1ccccc1 | 108% (inactive)
COc1ccc(-c2ccc(NNC(=O)c3ccc(F)cc3)nn2)cc1OC | 83.7% (inactive)
